# Laboratory results from PubChem BioAssay (EPA / NIEHS).
# Values joined by “and” are separate entries in the source; they are usually repeats but may differ in a detail not shown here. Equal values may be shown once. A structure can be active in one record and inactive in another. Active and inactive are the calls of the source. How the source made its calls: active means hit-call score of the fitted dose curve at least 0.9, where 1 is the maximum; inactive means score below 0.9.
# What was measured:
# [1] = biological target: Transcription factor E2F1 (Homo sapiens) (UniProt Q01094); experiment: ATG_E2F_CIS: Attagene CIS-FACTORIAL HepG2 Assay for human E2F Transcription Factor 1 (AID 2282935); conditions: HepG2 Attagene cis-reporter, E2F reporter RNA transcripts; actives raise or lower the signal
# Sequence of Transcription factor E2F1 (Homo sapiens) (Q01094 whole entry, looked up): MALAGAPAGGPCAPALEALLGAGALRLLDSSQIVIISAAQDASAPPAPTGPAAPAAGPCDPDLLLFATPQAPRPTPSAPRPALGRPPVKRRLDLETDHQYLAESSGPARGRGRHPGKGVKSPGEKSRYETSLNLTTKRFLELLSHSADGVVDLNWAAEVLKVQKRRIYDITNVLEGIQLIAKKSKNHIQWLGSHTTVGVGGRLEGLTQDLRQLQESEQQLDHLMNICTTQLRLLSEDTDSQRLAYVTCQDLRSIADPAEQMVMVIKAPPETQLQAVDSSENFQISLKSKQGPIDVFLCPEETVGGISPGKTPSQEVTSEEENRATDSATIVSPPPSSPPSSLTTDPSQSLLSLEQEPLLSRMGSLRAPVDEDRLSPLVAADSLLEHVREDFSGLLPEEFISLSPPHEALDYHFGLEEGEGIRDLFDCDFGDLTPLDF
# Method in brief: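 HepG2 cells transiently transfected with multiplexed cis-element reporter units, dosed for 24 h. Reporter mRNA measured by RT-PCR, 6-FAM primer-extension labeling, HpaI digestion and capillary electrophoresis; bidirectional fit versus DMSO baseline.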
# [2] = ATG_E_Box_CIS: Attagene CIS-FACTORIAL HepG2 Assay for human Enhancer Box (E-box) (AID 2282936); conditions: HepG2 E-box cis-reporter transcription, actives raise or lower the signal
# Method in brief: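 HepG2 cells transiently transfected with multiplexed cis-element reporter units sensing endogenous transcription factor activity; 24 h compound exposure. Reporter mRNA measured by RT-PCR, 6-FAM primer extension, HpaI digestion and capillary electrophoresis; bidirectional fit versus DMSO.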
# [3] = ATG_M_61_CIS: Attagene CIS-FACTORIAL HepG2 Assay for M61 Transcription Factor (Internal Marker) (AID 2282937); conditions: HepG2 Attagene CIS-FACTORIAL M61 internal marker reporter; actives raise or lower the signal
# Method in brief: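 HepG2 cells transiently transfected with cis-element-driven multiple reporter transcription units, dosed for 24 h. Reporter mRNA measured by RT-PCR, 6-FAM primer-extension labelling, HpaI digestion and capillary electrophoresis; bidirectional fit versus DMSO baseline.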
# [4] = ATG_EGR_CIS: Attagene CIS-FACTORIAL HepG2 Assay for human Early Growth Response 1 (EGR1) (AID 2282938); conditions: HepG2 Attagene CIS-FACTORIAL EGR reporter mRNA; actives raise or lower the signal
# Method in brief: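 HepG2 cells transiently transfected with cis-promoter-driven multiplexed reporter transcription units; reporter mRNA measured 24 h after compound dosing by RT-PCR, 6-FAM primer extension, HpaI digestion and capillary electrophoresis. Bidirectional fit versus DMSO baseline.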
# [5] = ATG_M_19_CIS: Attagene CIS-FACTORIAL HepG2 Assay for M19 Transcription Factor (Internal Marker) (AID 2282939); conditions: HepG2 Attagene CIS-FACTORIAL M19 internal marker reporter; actives raise or lower the signal
# Method in brief: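 Internal marker readout, fitted in both directions against DMSO, from HepG2 cells carrying transfected cis-element reporter constructs; RT-PCR and capillary electrophoresis of reporter mRNA after 24 h exposure.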
# [6] = ATG_ERE_CIS: Attagene CIS-FACTORIAL HepG2 Assay for Estrogen Response Element (ERE) (AID 2282940); conditions: HepG2 ERE cis-reporter, Attagene RNA transcript; actives raise or lower the signal
# Method in brief: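 After 24 h compound treatment, RNA from transfected HepG2 cells was reverse-transcribed, reporter cDNA PCR-amplified, FAM-labelled, HpaI-cut and resolved by capillary electrophoresis. ERE-driven cis reporter transcripts reflect endogenous factors; gain or loss scored against DMSO.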
# [7] = ATG_Ets_CIS: Attagene CIS-FACTORIAL HepG2 Assay for human Erythroblast Transformation Specific (ETS) (AID 2282941); conditions: HepG2 ETS cis-reporter transcription, actives raise or lower the signal
# Method in brief: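 HepG2 cells transfected with multiple cis-regulated reporter units measuring endogenous ETS-driven transcription, 24 h after dosing. Reporter mRNA quantified by RT-PCR with capillary electrophoresis; bidirectional fit relative to DMSO.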
# [8] = biological target: Hepatocyte nuclear factor 3-beta (Homo sapiens) (UniProt Q9Y261); experiment: ATG_FoxA2_CIS: Attagene CIS-FACTORIAL HepG2 Assay for human Forkhead box A2 (FOXA2) (AID 2282942); conditions: HepG2 cis-reporter transcription factor activity, 24 h; actives raise or lower the signal
# Sequence of Hepatocyte nuclear factor 3-beta (Homo sapiens) (Q9Y261 whole entry, looked up): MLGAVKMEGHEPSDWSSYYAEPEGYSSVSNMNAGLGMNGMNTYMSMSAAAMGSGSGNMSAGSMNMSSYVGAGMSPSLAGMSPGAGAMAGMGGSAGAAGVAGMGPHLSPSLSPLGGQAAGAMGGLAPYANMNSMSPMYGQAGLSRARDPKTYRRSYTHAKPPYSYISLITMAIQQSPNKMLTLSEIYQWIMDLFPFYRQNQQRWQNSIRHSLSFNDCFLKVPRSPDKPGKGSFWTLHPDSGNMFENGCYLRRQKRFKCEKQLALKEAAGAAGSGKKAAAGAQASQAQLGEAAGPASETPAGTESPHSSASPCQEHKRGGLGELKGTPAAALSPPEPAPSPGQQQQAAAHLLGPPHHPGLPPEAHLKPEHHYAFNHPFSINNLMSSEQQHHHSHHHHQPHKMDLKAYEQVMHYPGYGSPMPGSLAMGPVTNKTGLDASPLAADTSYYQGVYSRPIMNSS
# Method in brief: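 HepG2 cells transiently transfected with multiple cis-regulated reporter transcription units, dosed for 24 h. Reporter mRNA measured by RT-PCR, 6-FAM labelling, HpaI digestion and capillary electrophoresis; bidirectional fitting against DMSO baseline.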
# [9] = ATG_FoxO_CIS: Attagene CIS-FACTORIAL HepG2 Assay for human Forkhead box O (FoxO) (AID 2282943); conditions: HepG2 Attagene cis-reporter, FoxO element, mRNA; actives raise or lower the signal
# Method in brief: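 HepG2 cells transiently transfected with cis-promoter-driven multiple reporter transcription units; 24 h after chemical dosing, reporter mRNA quantified by RT-PCR, fluorescent primer extension, HpaI digestion and capillary electrophoresis. Bidirectional fitting versus DMSO baseline.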
# [10] = ATG_GATA_CIS: Attagene CIS-FACTORIAL HepG2 Assay for human GATA Binding Protein (AID 2282944); conditions: HepG2 GATA cis-element reporter, Attagene multiplex mRNA; actives raise or lower the signal
# Method in brief: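 Reporter transcripts from a GATA cis-regulated unit, among multiplexed reporters in transfected HepG2 cells, were measured by RT-PCR with capillary electrophoresis after 24 h dosing. Induction or loss scored relative to DMSO.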
# [11] = ATG_GLI_CIS: Attagene CIS-FACTORIAL HepG2 Assay for human Zinc Finger Protein GLI1 (AID 2282945); conditions: HepG2, Attagene cis-factorial reporter mRNA, GLI element; actives raise or lower the signal
# Method in brief: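 HepG2 cells transiently transfected with cis-promoter multiplexed reporter units report endogenous transcription factor activity. After 24 h chemical exposure, reporter mRNA was quantified by RT-PCR, 6-FAM labelling, HpaI digestion and capillary electrophoresis, with bidirectional fitting against DMSO.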
# [12] = biological target: Bile acid receptor (Homo sapiens) (UniProt Q96RI1); experiment: ATG_IR1_CIS: Attagene CIS-FACTORIAL HepG2 Assay for human Nuclear Receptor Subfamily 1 Group H Member 4 (NR1H4), IR1 submotif (AID 2282946); conditions: IR1 reporter transcription, actives raise or lower the signal
# Sequence of Bile acid receptor (Homo sapiens) (Q96RI1 whole entry, looked up): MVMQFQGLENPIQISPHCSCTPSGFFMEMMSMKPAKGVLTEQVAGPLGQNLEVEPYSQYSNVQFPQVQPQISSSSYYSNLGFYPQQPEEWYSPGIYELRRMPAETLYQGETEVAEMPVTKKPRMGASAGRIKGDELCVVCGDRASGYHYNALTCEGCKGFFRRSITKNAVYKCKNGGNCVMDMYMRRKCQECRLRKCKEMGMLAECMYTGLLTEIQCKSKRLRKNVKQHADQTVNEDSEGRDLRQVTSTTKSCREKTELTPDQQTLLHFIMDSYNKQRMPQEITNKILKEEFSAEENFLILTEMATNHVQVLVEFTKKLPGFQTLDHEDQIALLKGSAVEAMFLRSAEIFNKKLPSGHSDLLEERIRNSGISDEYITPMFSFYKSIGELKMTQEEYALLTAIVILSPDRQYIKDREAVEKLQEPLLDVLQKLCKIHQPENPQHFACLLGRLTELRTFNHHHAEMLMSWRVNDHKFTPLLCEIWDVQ
# Method in brief: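 Transient MRTU transfection, HepG2; 24 h dosing; RNA → RT-PCR → 6-FAM primer extension → HpaI digest → capillary electrophoresis fluorescence. Gain/loss of signal fitted relative to DMSO.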
# [13] = ATG_ISRE_CIS: Attagene CIS-FACTORIAL HepG2 Assay for human Interferon Regulatory Factor 1 (IRF1) binding to an Interferon-Stimulated Response Element (ISRE) (AID 2282948); conditions: HepG2 ISRE cis-reporter (Attagene), mRNA transcription readout; actives raise or lower the signal
# Method in brief: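 Transiently transfected HepG2 cells carrying cis-element reporter units, dosed 24 hours. Reporter mRNA quantified by RT-PCR, fluorescent primer extension, HpaI digestion and capillary electrophoresis. Bidirectional fitting relative to DMSO.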
# [14] = ATG_M_32_CIS: Attagene CIS-FACTORIAL HepG2 Assay for M32 Transcription Factor (Internal Marker) (AID 2282949); conditions: HepG2 Attagene cis-factorial M32 reporter, mRNA; actives raise or lower the signal;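 further: background control marker of the multiplexed CIS panel rather than a real target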
# Method in brief: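 Internal background marker read-out: RT-PCR/capillary electrophoresis fluorescence of reporter transcripts from transiently transfected HepG2 cells after 24 h chemical exposure. Activity fitted bidirectionally relative to DMSO negative control.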
# [15] = ATG_M_06_CIS: Attagene CIS-FACTORIAL HepG2 Assay for M06 Transcription Factor (Internal Marker) (AID 2282950); conditions: HepG2 Attagene CIS-FACTORIAL M06 internal marker reporter; actives raise or lower the signal
# Method in brief: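 Serves as a background control readout. Transfected HepG2 exposed to compounds for 24 h, then reporter transcripts quantified by fluorescent RT-PCR and capillary electrophoresis. Both directions fitted against DMSO baseline.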
# [16] = biological target: Hypoxia-inducible factor 1-alpha (Homo sapiens) (UniProt Q16665); experiment: ATG_HIF1a_CIS: Attagene CIS-FACTORIAL HepG2 Assay for human Hypoxia Inducible Factor 1 (HIF1A) (AID 2282951); conditions: HepG2 Attagene cis-factorial HIF1a reporter transcription; actives raise or lower the signal
# Sequence of Hypoxia-inducible factor 1-alpha (Homo sapiens) (Q16665 whole entry, looked up): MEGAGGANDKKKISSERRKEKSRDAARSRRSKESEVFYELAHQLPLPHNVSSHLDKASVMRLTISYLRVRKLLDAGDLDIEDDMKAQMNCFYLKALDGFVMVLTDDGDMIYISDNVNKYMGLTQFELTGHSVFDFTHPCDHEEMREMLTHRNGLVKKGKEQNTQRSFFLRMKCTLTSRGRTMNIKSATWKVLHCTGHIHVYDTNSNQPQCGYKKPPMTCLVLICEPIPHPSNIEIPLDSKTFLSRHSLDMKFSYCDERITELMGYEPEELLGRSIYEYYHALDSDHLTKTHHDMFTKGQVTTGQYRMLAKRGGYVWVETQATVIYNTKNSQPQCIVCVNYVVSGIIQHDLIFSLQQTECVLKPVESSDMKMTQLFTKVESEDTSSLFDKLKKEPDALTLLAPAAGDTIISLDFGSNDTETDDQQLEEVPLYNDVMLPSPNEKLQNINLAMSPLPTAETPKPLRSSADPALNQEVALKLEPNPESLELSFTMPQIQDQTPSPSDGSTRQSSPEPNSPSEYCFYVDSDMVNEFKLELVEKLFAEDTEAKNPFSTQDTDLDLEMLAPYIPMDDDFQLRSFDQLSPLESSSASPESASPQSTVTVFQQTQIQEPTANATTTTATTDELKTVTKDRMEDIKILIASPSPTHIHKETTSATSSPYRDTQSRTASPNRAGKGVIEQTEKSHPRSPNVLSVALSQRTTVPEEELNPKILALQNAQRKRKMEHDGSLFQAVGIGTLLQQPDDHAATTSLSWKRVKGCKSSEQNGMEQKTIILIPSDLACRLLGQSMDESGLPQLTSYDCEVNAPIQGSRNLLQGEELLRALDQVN
# Method in brief: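 HepG2 cells transiently transfected with multiplexed cis-promoter reporter units; reporter mRNA read 24 h after dosing by RT-PCR, 6-FAM primer-extension labelling, HpaI digestion and capillary electrophoresis. Bidirectional fit versus DMSO baseline.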
# [17] = biological target: Hepatocyte nuclear factor 6 (Homo sapiens) (UniProt Q9UBC0); experiment: ATG_HNF6_CIS: Attagene CIS-FACTORIAL HepG2 Assay for human Hepatocyte Nuclear Factor 6 (HNF6) (AID 2282952); conditions: HepG2 Attagene cis-factorial HNF6 reporter transcription; actives raise or lower the signal
# Sequence of Hepatocyte nuclear factor 6 (Homo sapiens) (Q9UBC0 whole entry, looked up): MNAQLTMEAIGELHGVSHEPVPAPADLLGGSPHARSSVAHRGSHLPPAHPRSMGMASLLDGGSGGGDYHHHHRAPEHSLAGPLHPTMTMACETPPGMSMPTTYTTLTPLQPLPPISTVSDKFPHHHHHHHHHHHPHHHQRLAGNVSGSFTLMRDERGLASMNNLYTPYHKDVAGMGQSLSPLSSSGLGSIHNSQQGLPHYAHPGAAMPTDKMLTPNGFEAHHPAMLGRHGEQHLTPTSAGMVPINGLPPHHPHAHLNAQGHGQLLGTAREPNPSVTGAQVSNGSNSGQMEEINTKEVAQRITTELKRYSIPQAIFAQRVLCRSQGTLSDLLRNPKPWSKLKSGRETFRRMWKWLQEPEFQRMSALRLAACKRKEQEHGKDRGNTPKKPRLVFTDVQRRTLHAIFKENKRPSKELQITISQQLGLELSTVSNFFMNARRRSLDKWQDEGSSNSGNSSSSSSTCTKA
# Method in brief: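 Cells are HepG2 carrying transiently transfected cis-promoter reporter units. Treatment lasts 24 h, after which reporter transcripts are reverse-transcribed, amplified, FAM-labelled and sized by capillary electrophoresis. DMSO serves as baseline.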
# [18] = biological target: Heat shock factor protein 1 (Homo sapiens) (UniProt Q00613); experiment: ATG_HSE_CIS: Attagene CIS-FACTORIAL HepG2 Assay for human Heat Shock Transcription Factor 1 (HSE) (AID 2282953); conditions: HepG2 HSE cis-reporter, Attagene RNA transcription; actives raise or lower the signal
# Sequence of Heat shock factor protein 1 (Homo sapiens) (Q00613 whole entry, looked up): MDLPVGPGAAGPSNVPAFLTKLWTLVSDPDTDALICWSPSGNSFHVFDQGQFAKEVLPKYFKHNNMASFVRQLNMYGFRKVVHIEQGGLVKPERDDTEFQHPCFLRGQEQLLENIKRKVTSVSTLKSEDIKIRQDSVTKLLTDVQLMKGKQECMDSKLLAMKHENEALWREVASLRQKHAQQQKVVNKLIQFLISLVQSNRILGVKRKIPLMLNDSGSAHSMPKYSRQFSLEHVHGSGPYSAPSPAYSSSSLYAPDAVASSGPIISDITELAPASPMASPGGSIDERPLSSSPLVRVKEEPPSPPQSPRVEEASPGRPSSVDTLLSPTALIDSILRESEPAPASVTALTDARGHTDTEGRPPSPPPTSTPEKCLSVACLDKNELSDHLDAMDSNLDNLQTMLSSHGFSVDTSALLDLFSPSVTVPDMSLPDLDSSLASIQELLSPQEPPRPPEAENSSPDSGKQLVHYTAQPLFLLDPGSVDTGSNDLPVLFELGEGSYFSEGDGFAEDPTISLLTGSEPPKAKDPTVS
# Method in brief: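 Endogenous transcription factor activity in transiently transfected HepG2, read as reporter mRNA by RT-PCR with fluorescent capillary electrophoresis after 24 h. Gain or loss of signal fitted versus DMSO baseline.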
# [19] = ATG_MRE_CIS: Attagene CIS-FACTORIAL HepG2 Assay for human Metal Responsive Element (MRE) (AID 2282954); conditions: HepG2 MRE cis-reporter transcription, Attagene multiplex; actives raise or lower the signal
# Method in brief: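 HepG2 cells transiently transfected with multiple cis-element reporter units measure endogenous MTF1-driven transcription. After 24 h compound exposure, reporter mRNA is quantified by RT-PCR with 6-FAM labelling, HpaI digestion and capillary electrophoresis; bidirectional fits versus DMSO.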
# [20] = ATG_GRE_CIS: Attagene CIS-FACTORIAL HepG2 Assay for human Glucocorticoid Response Elements (GRE) (AID 2282947); conditions: HepG2 GRE cis-reporter, Attagene multiplex mRNA; actives raise or lower the signal
# Method in brief: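 HepG2 cells transiently transfected with multiple cis-promoter reporter units measure endogenous TF activity; 24 h compound exposure. Reporter mRNA quantified by RT-PCR, FAM labelling, HpaI digestion and capillary electrophoresis; bidirectional fit vs DMSO baseline.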
structure (smiles),measurement,setting,value
O=C(O)C1(C(=O)Nc2ccc(Cl)cc2Cl)CC1,outcome,[1],inactive
same,outcome,[2],inactive
same,outcome,[3],inactive
same,outcome,[4],inactive
same,outcome,[5],inactive
same,outcome,[6],inactive
same,outcome,[7],inactive
same,outcome,[8],inactive
same,outcome,[9],inactive
same,outcome,[10],inactive
same,outcome,[11],inactive
same,outcome,[12],inactive
same,outcome,[13],inactive
same,outcome,[14],inactive
same,outcome,[15],inactive
same,outcome,[16],inactive
same,outcome,[17],inactive
same,outcome,[18],inactive
same,outcome,[19],inactive
CN(C)C(=O)Nc1ccc(Cl)c(Cl)c1,outcome,[1],inactive
same,outcome,[2],inactive
same,outcome,[3],inactive
same,AC50,[4],60.3 µM (active)
same,outcome,[4],inactive
same,outcome,[5],inactive
same,outcome,[6],inactive
same,outcome,[7],inactive
same,outcome,[8],inactive
same,outcome,[9],inactive
same,outcome,[10],inactive
same,outcome,[11],inactive
same,outcome,[20],inactive
same,outcome,[13],inactive
same,outcome,[15],inactive
same,outcome,[17],inactive
same,outcome,[18],inactive
S=C(S)NCCNC(=S)S.[Mn+2].[S-]C([S-])=NCCN=C([S-])[S-].[Zn+2],outcome,[1],inactive
same,outcome,[2],inactive
same,outcome,[3],inactive
same,AC50,[4],16.2 µM (active) and 16.5 µM (active) and 3.53 µM (active)
same,outcome,[4],inactive
same,outcome,[5],inactive
same,outcome,[7],inactive
same,outcome,[8],inactive
same,outcome,[9],inactive
same,outcome,[10],inactive
same,outcome,[11],inactive
same,outcome,[20],inactive
same,AC50,[13],9.92 µM (active) and 10.9 µM (active) and 50 µM (active)
same,outcome,[13],inactive
same,outcome,[15],inactive
same,outcome,[17],inactive
same,outcome,[18],inactive
same,outcome,[19],inactive
CCN(CC)C(=O)c1cccc(C)c1,outcome,[1],inactive
same,outcome,[2],inactive
same,outcome,[3],inactive
same,outcome,[4],inactive
same,outcome,[5],inactive
same,outcome,[6],inactive
same,outcome,[7],inactive
same,outcome,[8],inactive
same,outcome,[9],inactive
same,outcome,[10],inactive
same,outcome,[11],inactive
same,outcome,[12],inactive
same,outcome,[20],inactive
same,outcome,[13],inactive
same,outcome,[14],inactive
same,outcome,[15],inactive
same,outcome,[16],inactive
same,outcome,[17],inactive
same,outcome,[18],inactive
same,outcome,[19],inactive
COc1nc(C)nc(NC(=O)NS(=O)(=O)c2ccccc2OCCCl)n1,outcome,[1],inactive
same,outcome,[2],inactive
same,outcome,[3],inactive
same,outcome,[4],inactive
same,outcome,[5],inactive
same,outcome,[6],inactive
same,outcome,[7],inactive
same,outcome,[8],inactive
same,outcome,[9],inactive
same,outcome,[10],inactive
same,outcome,[11],inactive
same,AC50,[12],8.66 µM (active)
same,outcome,[12],inactive
same,outcome,[20],inactive
same,outcome,[13],inactive
same,outcome,[15],inactive
same,outcome,[17],inactive
same,outcome,[18],inactive
COC(=O)c1c(Cl)nn(C)c1S(=O)(=O)NC(=O)Nc1nc(OC)cc(OC)n1,outcome,[1],inactive
same,outcome,[2],inactive
same,outcome,[3],inactive
same,outcome,[4],inactive
same,outcome,[5],inactive
same,outcome,[6],inactive
same,outcome,[7],inactive
same,outcome,[8],inactive
same,outcome,[9],inactive
same,outcome,[10],inactive
same,outcome,[11],inactive
same,outcome,[12],inactive
same,outcome,[20],inactive
same,outcome,[13],inactive
same,outcome,[15],inactive
same,outcome,[16],inactive
same,outcome,[17],inactive
same,outcome,[18],inactive
O=C(c1ccc(O)cc1O)c1ccc(O)cc1O,outcome,[1],inactive
same,outcome,[2],inactive
same,outcome,[3],inactive
same,outcome,[4],inactive
same,outcome,[5],inactive
same,AC50,[6],843 nM (active) [middle of 4 runs]
same,outcome,[7],inactive
same,outcome,[8],inactive
same,outcome,[9],inactive
same,outcome,[10],inactive
same,outcome,[11],inactive
same,outcome,[12],inactive
same,outcome,[20],inactive
same,AC50,[13],100 µM (active)
same,outcome,[13],inactive
same,outcome,[15],inactive
same,outcome,[16],inactive
same,outcome,[17],inactive
same,AC50,[18],41.3 µM (active) [middle of 4 runs]
same,outcome,[19],inactive
